Common to all, as to design: scale not given: direction of the effect not stated beside the values
Test [1] addresses Protein translocase subunit SecA (Escherichia coli (strain K12)) (UniProt P10408). In words: Assay to Identify E. coli SecA ATPase Inhibitors. The test is classed as functional. To be noted: 30 µM.
For test [2], the target named is T1, Ubiquitin-activating enzyme e1, putative (Leishmania donovani (strain BPK282A1)) (UniProt E9BSI1).
T1 sequence (whole entry): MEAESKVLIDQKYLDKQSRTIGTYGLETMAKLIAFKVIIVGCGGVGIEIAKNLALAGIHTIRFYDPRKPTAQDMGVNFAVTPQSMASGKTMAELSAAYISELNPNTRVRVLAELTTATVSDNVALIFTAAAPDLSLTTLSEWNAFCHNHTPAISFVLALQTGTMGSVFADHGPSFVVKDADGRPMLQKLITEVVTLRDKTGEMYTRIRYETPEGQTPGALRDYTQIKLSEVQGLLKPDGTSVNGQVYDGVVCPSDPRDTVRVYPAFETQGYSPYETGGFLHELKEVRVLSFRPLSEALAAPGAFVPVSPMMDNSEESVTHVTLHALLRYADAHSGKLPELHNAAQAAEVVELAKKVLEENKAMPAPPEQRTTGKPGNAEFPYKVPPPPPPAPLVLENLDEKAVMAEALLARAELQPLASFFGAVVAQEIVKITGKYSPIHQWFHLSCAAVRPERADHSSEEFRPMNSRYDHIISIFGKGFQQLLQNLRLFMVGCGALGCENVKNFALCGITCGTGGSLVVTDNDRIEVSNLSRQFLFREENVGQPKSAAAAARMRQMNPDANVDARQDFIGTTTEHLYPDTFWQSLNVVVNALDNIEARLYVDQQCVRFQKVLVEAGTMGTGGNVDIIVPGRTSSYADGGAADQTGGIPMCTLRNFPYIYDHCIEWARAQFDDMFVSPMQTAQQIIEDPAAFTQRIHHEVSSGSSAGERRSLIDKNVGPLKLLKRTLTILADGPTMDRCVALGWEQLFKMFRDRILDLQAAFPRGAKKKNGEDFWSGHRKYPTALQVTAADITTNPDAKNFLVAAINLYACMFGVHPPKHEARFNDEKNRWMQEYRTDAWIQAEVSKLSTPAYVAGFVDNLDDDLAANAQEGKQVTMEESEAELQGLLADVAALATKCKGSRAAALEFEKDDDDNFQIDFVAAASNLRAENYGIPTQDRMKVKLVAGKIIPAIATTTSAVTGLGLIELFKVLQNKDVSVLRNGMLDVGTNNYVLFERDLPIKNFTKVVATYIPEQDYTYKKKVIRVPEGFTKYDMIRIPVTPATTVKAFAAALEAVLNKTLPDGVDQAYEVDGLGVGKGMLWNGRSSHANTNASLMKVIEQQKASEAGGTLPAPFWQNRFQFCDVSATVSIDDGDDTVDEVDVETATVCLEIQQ
The test is described as follows: Leishmania donovani Ubiquitin Activating Enzyme (LdE1). To be noted: 30 µM. It is filed as functional.

The target of test [3] is AMP-activated protein kinase, AMPK (Homo sapiens) (UniProt P54646+O43741+P54619+Q9UGJ0+Q9Y478+Q13131+Q9UGI9). In words: AMP-dependent Kinase enzyme assay. An in vitro enzyme assay that detects ADP turnover that is directly proportional to AMPK activity. This uses naive AMPK that is activated during the assay with MK-8722. It is filed as functional. To be noted: 30 µM.
The target in test [4] is Sialic acid-binding Ig-like lectin 9 (Homo sapiens) (UniProt Q9Y336). In words: Hs-Siglec9 ALPHAscreen SOP 20170721. The conditions noted are these: 10 µM. Background: Alpha assays give light when donor and acceptor beads are brought close together.
Chain of Sialic acid-binding Ig-like lectin 9 (Homo sapiens) (Q9Y336 whole entry): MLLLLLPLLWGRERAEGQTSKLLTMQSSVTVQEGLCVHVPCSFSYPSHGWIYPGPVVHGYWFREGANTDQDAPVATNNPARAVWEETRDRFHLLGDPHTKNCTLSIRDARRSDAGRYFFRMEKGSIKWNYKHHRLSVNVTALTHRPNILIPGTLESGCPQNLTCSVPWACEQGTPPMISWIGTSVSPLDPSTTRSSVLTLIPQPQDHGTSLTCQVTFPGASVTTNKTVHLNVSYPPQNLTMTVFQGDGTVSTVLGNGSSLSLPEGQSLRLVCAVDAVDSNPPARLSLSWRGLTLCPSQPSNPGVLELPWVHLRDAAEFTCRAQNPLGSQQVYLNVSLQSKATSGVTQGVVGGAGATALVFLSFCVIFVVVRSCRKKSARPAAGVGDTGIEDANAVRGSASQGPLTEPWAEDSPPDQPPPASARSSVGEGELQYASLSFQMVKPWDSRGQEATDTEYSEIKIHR
For another test, the system named is Trypanosoma cruzi. The test is described as follows: Trypanosoma cruzi phosphomannomutase and mannose-1-phosphate guanylyltransferase assay. It is filed as functional. To be noted: 10 µM.
Test [5] concerns the target T2, Arginase-2, mitochondrial (Homo sapiens) (UniProt P78540).
T2 sequence (whole entry): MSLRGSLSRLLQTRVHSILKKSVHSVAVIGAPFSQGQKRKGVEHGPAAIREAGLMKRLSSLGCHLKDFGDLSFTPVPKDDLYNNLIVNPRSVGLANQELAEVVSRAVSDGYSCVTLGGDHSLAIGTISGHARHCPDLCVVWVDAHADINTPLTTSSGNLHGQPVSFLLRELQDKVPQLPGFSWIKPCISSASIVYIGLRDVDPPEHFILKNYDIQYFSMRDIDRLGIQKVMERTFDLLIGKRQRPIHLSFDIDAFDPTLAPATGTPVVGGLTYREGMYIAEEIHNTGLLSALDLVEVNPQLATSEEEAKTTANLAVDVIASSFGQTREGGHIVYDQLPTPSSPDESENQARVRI
The test is described as follows: in vitro enzyme assay to detect the production of urea directly proportional to the activity of Arginase II. Further: in the data most compounds retested in dose-response had high values. It is filed as functional. The conditions noted are these: 33.3 µM.

For test [6], the target named is T3, Proteasome subunit beta (Trypanosoma cruzi) (UniProt O96673).
T3 sequence (whole entry): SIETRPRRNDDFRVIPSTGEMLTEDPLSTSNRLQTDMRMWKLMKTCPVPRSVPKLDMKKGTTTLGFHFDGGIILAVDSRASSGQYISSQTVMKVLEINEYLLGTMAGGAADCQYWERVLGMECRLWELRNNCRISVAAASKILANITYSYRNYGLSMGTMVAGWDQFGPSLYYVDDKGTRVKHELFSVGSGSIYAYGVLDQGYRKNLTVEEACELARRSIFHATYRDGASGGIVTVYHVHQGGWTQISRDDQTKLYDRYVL
In words: Trypanosoma cruzi proteasome chymotrypsin-like activity (TcProtChymo) assay. Further: in the data most compounds retested in dose-response had high values. The test is classed as functional. The conditions noted are these: 9.37 µM.

Another test is filed under the species Homo sapiens. In words: To identify inhibition of the IFN signalling (Jak-Stat) pathway via expression of an eGFP reporter gene under the control of an IFN-stimulated response element (ISRE) containing MxA promoter. It is filed as functional. The conditions noted are these: 30 µM.
The target in test [7] is T4, Tyrosyl-tRNA synthetase, putative (Trypanosoma cruzi (strain CL Brener)) (UniProt Q4DSP6).
T4 sequence (whole entry): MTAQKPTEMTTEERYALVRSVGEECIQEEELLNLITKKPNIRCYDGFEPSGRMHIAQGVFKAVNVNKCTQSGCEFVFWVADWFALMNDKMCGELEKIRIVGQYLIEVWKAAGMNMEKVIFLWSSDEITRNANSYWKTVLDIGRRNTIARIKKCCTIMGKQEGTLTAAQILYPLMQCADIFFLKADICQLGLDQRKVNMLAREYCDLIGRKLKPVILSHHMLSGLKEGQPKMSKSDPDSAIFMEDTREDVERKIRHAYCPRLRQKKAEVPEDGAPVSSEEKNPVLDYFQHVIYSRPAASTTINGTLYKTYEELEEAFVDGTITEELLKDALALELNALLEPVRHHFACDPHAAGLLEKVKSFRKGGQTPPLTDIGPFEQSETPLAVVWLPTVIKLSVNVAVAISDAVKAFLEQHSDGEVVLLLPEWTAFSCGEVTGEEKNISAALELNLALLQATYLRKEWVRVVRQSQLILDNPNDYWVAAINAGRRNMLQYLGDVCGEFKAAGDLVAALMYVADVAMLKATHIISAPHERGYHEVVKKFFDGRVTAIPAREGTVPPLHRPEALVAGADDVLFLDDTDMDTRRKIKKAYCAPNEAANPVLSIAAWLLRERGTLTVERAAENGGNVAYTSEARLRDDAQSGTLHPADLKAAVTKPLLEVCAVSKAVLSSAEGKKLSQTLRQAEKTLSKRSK
In words: Trypanosoma cruzi tyrosyl tRNA synthetase (TcYRS) _High Tyrosine SOP. Further: in the data most compounds retested in dose-response had high values. It is filed as functional. To be noted: 30 µM.

The target in test [8] is T4, Tyrosyl-tRNA synthetase, putative (Trypanosoma cruzi (strain CL Brener)). The test is described as follows: Trypanosoma cruzi tyrosyl tRNA synthetase (TcYRS) SOP. The test is classed as functional. To be noted: 30 µM.
Test [9] has as its target Chromo domain-containing protein 1 (Saccharomyces cerevisiae (strain ATCC 204508 / S288c) (Baker's yeast)) (UniProt P32657). The test is described as follows: ScCHD-1 Enzyme Inhibition Assay. Further: in the data most compounds retested in dose-response had high values. It is filed as functional. To be noted: 30 µM.

For some assays here: Entries with a potency or affinity are not part of this list.

Chain of Chromo domain-containing protein 1 (Saccharomyces cerevisiae (strain ATCC 204508 / S288c) (Baker's yeast)) (P32657 whole entry, the tested form may be a part): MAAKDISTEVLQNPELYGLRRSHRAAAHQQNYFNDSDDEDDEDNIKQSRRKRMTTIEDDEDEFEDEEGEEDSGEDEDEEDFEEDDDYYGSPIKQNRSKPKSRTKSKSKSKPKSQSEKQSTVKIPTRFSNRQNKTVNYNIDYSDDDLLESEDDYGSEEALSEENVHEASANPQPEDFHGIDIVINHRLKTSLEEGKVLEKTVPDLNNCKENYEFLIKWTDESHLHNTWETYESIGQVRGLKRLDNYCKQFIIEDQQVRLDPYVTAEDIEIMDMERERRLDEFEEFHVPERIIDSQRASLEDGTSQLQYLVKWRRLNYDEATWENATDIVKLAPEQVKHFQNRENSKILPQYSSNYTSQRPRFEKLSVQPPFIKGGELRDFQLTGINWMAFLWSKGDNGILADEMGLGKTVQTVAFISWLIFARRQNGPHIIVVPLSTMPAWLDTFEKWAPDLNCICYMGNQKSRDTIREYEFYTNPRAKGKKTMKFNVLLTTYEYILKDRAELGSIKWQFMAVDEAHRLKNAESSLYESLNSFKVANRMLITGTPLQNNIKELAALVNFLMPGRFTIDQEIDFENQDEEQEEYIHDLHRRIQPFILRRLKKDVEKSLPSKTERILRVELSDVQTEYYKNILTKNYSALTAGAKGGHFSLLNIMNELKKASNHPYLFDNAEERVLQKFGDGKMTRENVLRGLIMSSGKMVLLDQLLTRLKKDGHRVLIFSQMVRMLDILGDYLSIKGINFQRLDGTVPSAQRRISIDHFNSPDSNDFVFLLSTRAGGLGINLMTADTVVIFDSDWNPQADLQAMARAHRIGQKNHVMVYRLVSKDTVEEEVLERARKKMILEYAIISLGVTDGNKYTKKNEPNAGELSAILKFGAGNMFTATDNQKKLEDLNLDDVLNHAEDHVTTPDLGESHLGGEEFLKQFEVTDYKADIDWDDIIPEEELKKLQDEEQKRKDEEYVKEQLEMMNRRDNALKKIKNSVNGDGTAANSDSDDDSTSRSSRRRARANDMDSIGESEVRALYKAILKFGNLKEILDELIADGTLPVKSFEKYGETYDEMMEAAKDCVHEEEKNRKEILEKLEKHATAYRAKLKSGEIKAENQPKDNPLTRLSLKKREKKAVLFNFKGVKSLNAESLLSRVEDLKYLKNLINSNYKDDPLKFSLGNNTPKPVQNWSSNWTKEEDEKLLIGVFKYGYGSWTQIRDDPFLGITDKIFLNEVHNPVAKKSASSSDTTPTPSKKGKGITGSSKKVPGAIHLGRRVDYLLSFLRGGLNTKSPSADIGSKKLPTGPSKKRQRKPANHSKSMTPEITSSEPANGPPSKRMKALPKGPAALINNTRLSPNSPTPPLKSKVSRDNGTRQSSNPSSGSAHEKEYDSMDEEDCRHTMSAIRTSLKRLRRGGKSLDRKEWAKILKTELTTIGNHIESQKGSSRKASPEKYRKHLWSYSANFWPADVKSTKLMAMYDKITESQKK
Chain of Protein translocase subunit SecA (Escherichia coli (strain K12)) (P10408 whole entry): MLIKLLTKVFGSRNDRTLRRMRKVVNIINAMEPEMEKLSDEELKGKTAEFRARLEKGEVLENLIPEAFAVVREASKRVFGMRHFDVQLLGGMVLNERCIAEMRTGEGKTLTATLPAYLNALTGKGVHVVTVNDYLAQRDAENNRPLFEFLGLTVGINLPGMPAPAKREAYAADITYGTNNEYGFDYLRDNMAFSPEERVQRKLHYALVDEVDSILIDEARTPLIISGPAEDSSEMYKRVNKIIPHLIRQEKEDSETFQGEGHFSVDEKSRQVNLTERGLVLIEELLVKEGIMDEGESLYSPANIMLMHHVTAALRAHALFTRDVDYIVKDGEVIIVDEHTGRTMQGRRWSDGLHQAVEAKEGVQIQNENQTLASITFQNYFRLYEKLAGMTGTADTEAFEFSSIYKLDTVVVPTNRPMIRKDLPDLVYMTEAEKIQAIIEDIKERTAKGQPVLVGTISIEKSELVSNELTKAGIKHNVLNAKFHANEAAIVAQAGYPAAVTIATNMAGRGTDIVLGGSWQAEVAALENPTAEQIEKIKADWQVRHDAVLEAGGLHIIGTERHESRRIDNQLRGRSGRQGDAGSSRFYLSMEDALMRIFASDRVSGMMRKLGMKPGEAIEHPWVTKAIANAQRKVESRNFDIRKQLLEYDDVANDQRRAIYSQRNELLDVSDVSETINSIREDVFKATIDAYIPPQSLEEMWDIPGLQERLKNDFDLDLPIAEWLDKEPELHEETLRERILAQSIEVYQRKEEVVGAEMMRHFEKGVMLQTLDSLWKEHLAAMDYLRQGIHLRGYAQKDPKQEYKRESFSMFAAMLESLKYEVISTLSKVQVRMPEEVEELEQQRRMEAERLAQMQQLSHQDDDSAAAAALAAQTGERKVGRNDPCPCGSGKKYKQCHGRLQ

In the case of `Cc1ccc(N2CCCC(NCC(=O)NC3CCOCC3)C2)nn1` (stereo not given), the Percent Effect is -5.04% in test [1]; -3.8% in test [2]; -5.1% in test [3]; 4.11% in test [4]; -1.13% in the test with Trypanosoma cruzi; 4.95% in test [5]. Moreover, the Percent Effect was 3.94% in test [6]; -13.5% in the test listed under Homo sapiens; 0% in [7]; 5.06% in test [8]; -2.4% in test [9].

For the compound `O=C(c1ccc(Cl)o1)N1CCCC(c2cc(C(F)(F)F)[nH]n2)C1` (stereo not given), the Percent Effect in test [1] was -4.11%; in test [2] it was 7.89%; in test [3] it was 8.92%; in test [4], -5.86%; in the test on Trypanosoma cruzi, -4.95%; in [5], -0.719%. The Percent Effect in test [6] was 2.45%; in the test filed under Homo sapiens, 29.4%; in test [7], 3.45%; in test [8], 3.7%; in [9], -2.91%.

`Cc1ccc(CC(=O)NC(C)C(=O)N2CCS(=O)(=O)CC2)cc1` (stereo not given): the Percent Effect is -6.49% in test [1]; 0% in test [2]; -3.26% in [3]; 4.88% in [4]; -2.9% in the test with Trypanosoma cruzi; -1.91% in test [5]. Moreover, the Percent Effect in [6] is 10.2%; in the test listed under Homo sapiens, 1.44%; in test [7], 3.7%; in test [8], 2.44%; in test [9] it was -3.12%.

As to `CC(CNC(=O)N1CCSCC1)Cc1cccs1` (stereo not given), the Percent Effect in test [1] was -4.11%; in test [2], 0%; in test [3] it was 0.113%; in test [4], -1.72%; with Trypanosoma cruzi, -0.195%; in test [5] it was -2.08%. The Percent Effect in [6] was 5.83%; in the test filed under Homo sapiens, 1.53%; in [7], 4.95%; in test [8], 6.1%; in [9], -3.96%.

Take `CCCS(=O)(=O)NCC1CCOc2ccccc2C1` (stereo not given): the Percent Effect was -7.2% in test [1]; 0% in test [2]; 3.87% in test [3]; 5.88% in test [4]; -5.61% in the test on Trypanosoma cruzi; 17.9% in [5]. In addition, the Percent Effect in test [6] is 5.32%; in the test filed under Homo sapiens it was -3.37%; in [7], 0%; in test [8] it was 6.17%; in test [9] it was 3.34%.

Regarding `COc1ccc(CN2C[C@@H]3CCCO[C@@H]3[C@H](NS(C)(=O)=O)C2)cc1`, the Percent Effect was 0.295% in [1]; 13.3% in test [2]; -2.32% in test [3]; 4.91% in [4]; 2.9% in the test on Trypanosoma cruzi; -48.2% in test [5]. The Percent Effect was 5.13% in test [6]; -24.2% in the test listed under Homo sapiens; 6.25% in [7]; 25% in test [8]; -6.84% in test [9].

With `CCn1nc(C(C)C)cc1C(=O)NCCCOC`, the Percent Effect was -2.71% in [1]; 6.94% in [2]; 0.234% in [3]; -3.62% in test [4]; 6.51% in the test with Trypanosoma cruzi; -1.77% in test [5]. Also, the Percent Effect in [6] is 14.7%; in the test filed under Homo sapiens, -30.8%; in test [7] it was 4.21%; in test [8], 12.8%; in test [9], -4.31%.

In the case of `CCn1c(C)nnc1CN(C)C1CCN(Cc2nccn2C)C1` (stereo not given), the Percent Effect in [1] was 2.98%; in test [2], 10.8%; in test [3], -6.53%; in test [4], -4.6%; in the test with Trypanosoma cruzi, -8.7%; in test [5], 2.23%. Besides, the Percent Effect in [6] was 11.8%; in the test listed under Homo sapiens it was 16.4%; in [7], 9.68%; in [8], 16.1%; in [9] it was -3.99%.

Turning to `NCCn1nc(C2CCN(Cc3ccc(Cl)c(Cl)c3)C2)c2nccnc21` (stereo not given), the Percent Effect in [1] was -3.22%; in test [2], -14.9%; in test [3], 7.43%; in test [4] it was 0.383%; in the test on Trypanosoma cruzi it was 2.37%; in [5] it was -4.41%. For the same compound, the Percent Effect is 8.74% in test [6]; 7.68% in the test filed under Homo sapiens; 1.07% in test [7]; -1.3% in test [8]; -23.3% in test [9].

In the case of `COc1ccccc1OCc1cc(C(=O)N2CC=CC2C(C)C)n[nH]1` (stereo not given), the Percent Effect in test [1] is 0.254%; in [2], 1.39%; in test [3] it was -2.81%; in [4], 9.42%; with Trypanosoma cruzi, 2.82%; in test [5], 8.83%. The Percent Effect in [6] is 11.9%; in the test filed under Homo sapiens, -13.9%; in test [7], 5.26%; in test [8], 7.69%; in test [9] it was -2.27%.

The values are drawn from ChEMBL document CHEMBL3988442, “University of Dundee, Small-Polar-MMV Screening Library” (2021).
